Tests used:
[1] = target: T1, Aspartate--tRNA(Asp/Asn) ligase (Mycobacterium tuberculosis (strain ATCC 25618 / H37Rv)) (UniProt P9WFW3); assay: Assay for Asp RNA synthetase-1 from Mycobacterium tuberculosis; type: functional; design: scale not given: direction of the effect not stated beside the values; settings: 30 µM; further: in the data most compounds retested in dose-response had high values
T1 sequence (whole entry): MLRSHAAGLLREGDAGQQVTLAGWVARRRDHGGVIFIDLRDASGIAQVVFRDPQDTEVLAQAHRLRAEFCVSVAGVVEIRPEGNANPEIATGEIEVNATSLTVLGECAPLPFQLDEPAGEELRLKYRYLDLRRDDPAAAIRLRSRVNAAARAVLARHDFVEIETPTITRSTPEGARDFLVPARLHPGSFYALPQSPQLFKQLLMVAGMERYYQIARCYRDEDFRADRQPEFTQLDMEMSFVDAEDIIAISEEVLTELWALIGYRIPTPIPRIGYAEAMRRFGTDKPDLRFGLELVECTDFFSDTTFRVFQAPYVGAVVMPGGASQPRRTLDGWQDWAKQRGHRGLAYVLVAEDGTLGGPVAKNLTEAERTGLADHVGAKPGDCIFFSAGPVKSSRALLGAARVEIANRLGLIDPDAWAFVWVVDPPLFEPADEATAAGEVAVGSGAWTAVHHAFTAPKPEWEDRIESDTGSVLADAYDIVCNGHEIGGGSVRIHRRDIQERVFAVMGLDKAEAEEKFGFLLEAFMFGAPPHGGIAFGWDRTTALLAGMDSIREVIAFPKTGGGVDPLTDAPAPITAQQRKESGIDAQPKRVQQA

[2] = target: Shiga toxin 2 (Escherichia coli O157:H7) (UniProt P09385+P09386); assay: E. coli 0.157:H7 Shiga Toxin SOP - stx2 screening assay; type: functional; design: scale not given: direction of the effect not stated beside the values; settings: 30 µM

Structure (SMILES) | Percent Effect [1] [%] | Percent Effect [2] [%]
CC(C)(C)C(=O)NS(=O)(=O)c1ccc(C#N)cc1C(F)(F)F | 0.681 | 21.9
Cc1cc(C(=O)N2CCCCC2C)ccc1NCCCO (stereo not drawn) | -5.49 | 11.1
O=C(Nc1cccc2c1CCCC2)C1CCCN1c1nccs1 (stereo not drawn) | 2.28 | -43.4
Cn1cnc2c1CCN(CCCOc1ccc(C#N)cc1)C2 | -4.46 | -24.8
CC(C)c1ncc(CN2CCCC(CO)C2)cn1 (stereo not drawn) | 0.491 | 5.71
N#Cc1ccc(OCCCN2CCc3cncnc3C2)cc1 | -3.6 | -20.7
CN1CCOC(CN(C(=O)CC2CCCC2)c2nccs2)C1 (stereo not drawn) | 6.38 | 27.4
CS(=O)(=O)c1ccc(CNC2CCCN(c3cccnn3)C2)cc1 (stereo not drawn) | -4.64 | 4.3
CC(C)c1nc(C(=O)N2CCCC(n3cncn3)C2)c[nH]1 (stereo not drawn) | -5.02 | -8.87
Cc1ncsc1CN1CC[C@H]2C(=O)N(c3ccccc3)CCO[C@H]2C1 | -1.84 | 3.87
O=S(=O)(C1CC1)N1CCOCC2(CCN(c3ccccn3)C2)C1 (stereo not drawn) | 8.28 | -47.5
O=C(CCc1nc2cccnc2[nH]1)Nc1cccnc1 | -1.77 | -77.4
Cc1ccc(CN2CCCC3(CCN(S(=O)(=O)N(C)C)C3)C2)o1 (stereo not drawn) | 0.162 | 10.6
Cc1nc(C)c(CC(=O)Nc2nnc(C)s2)c(=O)[nH]1 | -2.12 | 19
Cc1cnc(CN2CCC(N(C)Cc3nnc(C4CC4)n3C)C2)cn1 (stereo not drawn) | 5.06 | 5.3
Cc1cc(C)n(CC2CCCN2C(=O)CCCc2ccccn2)n1 (stereo not drawn) | -1.59 | 31.8
COc1ccc(CN(C)C(=O)NCc2c(C)cc(C)[nH]c2=O)cc1 | 0.281 | 31.7
Cc1ccc(CN2CCCC23CCN(S(=O)(=O)c2ccccc2)C3)o1 (stereo not drawn) | 4.14 | 3.29
Cc1ncccc1O[C@H]1CCN(C(=O)c2cccs2)CC[C@@H]1O | 4.9 | 6.92
